Screens deposited in PubChem by Sanford-Burnham Center for Chemical Genomics.
CYP2C19 act – cytochrome P450 2C19 (human) activation. recombinant CYP2C19, luciferin-H EGE luminescence; hits give high values; 0 = fully inhibited enzyme, 1 = untreated enzyme. P33261. 96,000 tested, under 10 active. activation factor at 5 µM;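 active means activation factor of at least 2 at 5 µM in the primary screen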;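 further: 0 = wells with 2.5 mM tranylcypromine and 1 = vehicle-only wells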
Target sequence (P33261 whole entry, looked up): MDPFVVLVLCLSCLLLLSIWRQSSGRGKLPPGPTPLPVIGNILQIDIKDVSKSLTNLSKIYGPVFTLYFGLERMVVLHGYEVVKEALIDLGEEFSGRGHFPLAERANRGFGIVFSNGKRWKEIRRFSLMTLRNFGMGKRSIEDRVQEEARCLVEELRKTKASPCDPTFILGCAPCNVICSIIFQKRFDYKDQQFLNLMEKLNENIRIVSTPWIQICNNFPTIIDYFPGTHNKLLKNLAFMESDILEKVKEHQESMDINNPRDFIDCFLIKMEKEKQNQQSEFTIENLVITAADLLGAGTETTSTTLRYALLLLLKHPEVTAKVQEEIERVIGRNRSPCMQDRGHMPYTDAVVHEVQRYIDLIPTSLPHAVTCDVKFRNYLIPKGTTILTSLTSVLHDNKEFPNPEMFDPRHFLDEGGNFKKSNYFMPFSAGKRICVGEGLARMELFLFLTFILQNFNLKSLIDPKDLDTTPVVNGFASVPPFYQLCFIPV
CYP2C9 inh – human CYP2C9 inhibition. CYP2C9 Supersomes, luciferin-H conversion, luminescence. inhibition, % at 5 µM. actives 20% (n = 96,000). P11712;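 active means blocking of liver enzyme CYP2C9 beyond about 50% at 5 µM, limit read from the data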
CYP2C19 inh – blocks human cytochrome P450 2C19; P33261; CYP2C19 Supersomes, luciferin-H EGE luminescence, 30 min; inhibition, % at 5 µM; actives 21% (n = 96,000);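 active means CYP2C19 inhibition above a set limit at 5 µM in the primary screen, cut at about 50% in these data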;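 further: plate controls were negative control wells for no effect and 2.5 mM tranylcypromine positive control for full effect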
PLAP act – activates human placental alkaline phosphatase; P05187; purified PLAP enzyme, luminescent substrate read-out; hits give high values; activation fold at 20 µM; actives 1.2% (n = 96,000); AID 696; in the data active means activation fold above about 2
CYP2C9 act – CYP2C9 (human) activation | actives 1.4% (n = 96,000) | recombinant CYP2C9, luciferin-H conversion, luminescence; hits give high values; factor 1 = untreated enzyme, 0 = blocked | P11712 | activation factor at 5 µM | AID 1024;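 active means activation factor of 2 or more for CYP2C9 at a 5 µM dose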;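 further: 0 = sulfaphenazole-blocked wells and 1 = vehicle-only wells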
* marks the source's active call; other numbers are inactive results. Rows were chosen to be rich in hits. Some 31% of all compounds tested hit in one or more screens of this group.

SMILES	CYP2C19 act	CYP2C9 inh	CYP2C19 inh	PLAP act	CYP2C9 act
CCc1ccc(NC(=O)CSc2nnc(CC)c(CC)n2)cc1	0.4	49.4	64.1*	0.9	0.5
O=C(O)c1ccc(CSCc2ccccc2F)o1	1	-0.7	2.7	0.9	1
COc1ccc(OCCSc2nnc3sc4ccccc4n23)cc1	0.5	0.0	47.0	1.2	1
N#Cc1ccc(Oc2cccc(C(=O)O)c2)cc1C#N	1.1	-6.0	-6.5	0.9	1.1
Cc1cc(N2CCN(C(=O)c3ccco3)CC2)n2nc(C)c(-c3ccccc3)c2n1	0.5	44.7	45.8	1.9	0.6
CCCn1c(NCc2ccc(N(C)C)cc2)nc2ccccc21	0.1	23.7	91.7*	1.2	0.8
O=C(Nc1ccc(F)cc1)N1CCn2c(nc3ccccc32)C1	0.6	9.1	35.2	0.9	0.9
COc1ccccc1NC(=O)Cc1noc(CN(C)Cc2cccs2)n1	0.2	33.8	78.5*	1.4	0.7
CCn1c(SCC(=O)c2cccs2)nnc1-c1ccco1	0.2	12.9	76.4*	0.9	0.9
CCOc1cc(C(=O)OCC(=O)Nc2cc(C)on2)cc(OCC)c1OCC	1	0.8	2.7	1	1
CS(=O)(=O)N1CCN(C(=O)c2cc(-c3ccncc3)nc3ccc(Cl)cc23)CC1	0.6	67.5*	36.4	1.1	0.3
CCOC(=O)c1ccc(N2Cc3ccccc3C2=N)cc1	0.6	84.7*	41.8	0.8	0.2
COC(=O)Nc1ccc(Oc2ccccc2)cc1	0.2	8.0	78.4*	0.9	0.9
c1ccc(OCCOCCSc2ncccn2)cc1	0.5	5.1	46.5	0.9	0.9
CCCCNC(=O)c1onc(CSc2ccc(C(C)C)cc2)c1C(=O)O	0.7	93.8*	27.8	1.2	0.1
Cc1cc(C(=O)OCC(=O)N2CC(C)CC(C)C2)c(C)o1 (stereo not drawn)	0.5	15.5	54.8*	1.5	0.8
CN(C)CCC(=O)NCC1OCCc2ccccc21 (stereo not drawn)	1	-0.1	-4.9	1.1	1
COc1cccc(CNC(=O)C2=C(C)C(=O)OC23CCC(C)CC3)c1 (stereo not drawn)	0.1	25.2	90.6*	1.1	0.7
COC(=O)c1ccc(OC)c(CSc2nnc(COc3ccc(Cl)cc3)o2)c1	0.2	88.0*	75.9*	0.8	0.1
CC(CN1CCOCC1)(NS(=O)(=O)c1ccccc1)c1ccccc1 (stereo not drawn)	0.1	59.8*	92.0*	1	0.4
O=C(c1cc2nc(-c3ccccc3)cc(-c3ccccc3)n2n1)N1CCN(C(=O)c2ccco2)CC1	0.6	41.8	38.4	1.1	0.6
COc1ccc(C(=O)O)cc1S(=O)(=O)Nc1cccc(C)c1	1.1	-9.8	-12.8	1.2	1.1
O=C(c1ccc2c(c1)OCO2)N1CCN=C1SCc1cccnc1	0.2	67.4*	75.6*	1.1	0.3
CCCCCCC1/C(=N/O)CCC1C(=O)OC (stereo not drawn)	0.3	43.8	66.1*	0.9	0.6
CCn1c(COc2ccc3c(c2)CCCC3)nnc1SCC(=O)Nc1nccs1	0.9	6.7	10.3	1	0.9
SMILES	CYP2C19 act	CYP2C9 inh	CYP2C19 inh	PLAP act	CYP2C9 act
O=C(CN1CCSCC1)N1CCc2[nH]c3ccc(Br)cc3c2C1	0.1	81.1*	92.8*	1.4	0.2
C=CCn1c(SCc2ccccc2)nnc1-c1cccnc1	0.6	-4.4	35.6	0.7	1
Cc1cc(NC(=O)c2cccc(S(=O)(=O)N3CC(c4ccccc4)CC3=O)c2)no1 (stereo not drawn)	0.9	-11.8	10.8	0.9	1.1
Cc1cccc(NC(=O)c2ccc(COc3ccc(Cl)cc3Cl)o2)n1	0.6	56.1*	44.1	1.1	0.4
O=C(NC(=S)NCCN1CCOCC1)c1ccccc1Cl	0.5	-8.0	54.5*	1.1	1.1
CN(C)c1ccc(/C=C/c2nc3ccccc3s2)cc1	0.6	-16.9	37.5	1	1.2
Cc1ccc(N(CC(=O)NCCSCc2ccco2)S(=O)(=O)c2ccc(C)cc2)cc1	0.3	87.9*	70.9*	1.3	0.1
CC(=O)c1c(C)[nH]c(C(=O)CSc2nnc(-c3ccccc3)n2Cc2ccc3c(c2)OCO3)c1C	0.3	18.1	70.3*	0.8	0.8
CC(C)CCn1c(SCCN2CCOCC2)nc2c1c(=O)[nH]c(=O)n2C	0.8	85.3*	17.9	1.6	0.1
Cc1oc(-c2ccccc2Cl)nc1CSCC(=O)N1CCCC1	0.1	17.3	93.0*	1.7	0.8
O=C(CSc1nc(-c2ccc(F)cc2)cs1)N1CCN(C(=O)c2ccco2)CC1	0.2	-30.4	75.6*	1.1	1.3
COc1ccc(C2N=C(c3ccccc3)C(C)(C)N2O)cc1 (stereo not drawn)	0.2	12.1	83.1*	1	0.9
CCN(CC)CCN1C(=O)c2ccccc2NC1c1ccc(C)cc1 (stereo not drawn)	1	-26.9	-0.2	1	1.3
O=C(CNCCC1=CCCCC1)Nc1ccccc1N1CCCCC1	0.1	86.4*	92.6*	1.5	0.1
COc1ccc2c(c1)C(c1ccc([N+](=O)[O-])cc1)=NNC(c1ccco1)=N2	0.6	26.3	36.5	1	0.7
Brc1cccc(-c2nnc3sc(CN4CCCCC4)cn23)c1	0.6	50.4*	36.7	1	0.5
Cc1cc(NCCCN2CCOCC2)n2nc(C)c(-c3ccc(F)cc3)c2n1	0.8	44.8	16.2	1.4	0.6
COc1cc2c(cc1OC)C(c1ccccc1O)N(C1CC(=O)N(c3ccccc3)C1=O)CC2 (stereo not drawn)	1.1	16.8	-6.3	1.8	0.8
COCC(COCCCNC(=O)Nc1ccc(Br)cc1)OC (stereo not drawn)	0.6	22.1	35.7	1	0.8
CCc1ccc(S(=O)(=O)Nc2ccc(-c3nc4cccnc4s3)cc2)s1	1.1	27.1	-14.1	1.5	0.7
O=C(CSc1nc2ccccc2c(=O)n1NC(=O)Cc1ccccc1)NCc1ccco1	0.8	88.1*	15.8	1.1	0.1
C=CCn1c(SCC(=O)c2ccc(NS(=O)(=O)c3ccccc3)cc2)nnc1-c1cccs1	0.4	97.2*	58.5*	1.4	0
COc1ccc2[nH]c3nc(SCC(=O)Nc4ccc5c(c4)OCO5)nnc3c2c1	0.8	70.4*	22.7	1.5	0.3
CCCCNC(=O)c1onc(CSc2cccc(OCC)c2)c1C(=O)O	0.7	91.9*	28.5	1.3	0.1
CSc1ccc(-c2nnn(Cc3ccc(C)cc3)n2)cc1	0.4	20.3	61.5*	0.9	0.8
CC(C)C1Oc2ccccc2N(CC(=O)NCCCN2C(C)CCCC2C)C1=O (stereo not drawn)	1	-2.4	-2.8	1	1
